Measurements reported in PubChem BioAssay AID1441 (NMMLSC, 2008).
Among all 220,000 compounds or so, about 830 (0.38%) were called active. Shown is part of a subset that was picked to be rich in actives. Unmarked numbers belong to inactive results. No rule for the calls is given here.

Molecular target: Regulator of G-protein signaling 16 (Homo sapiens) + Guanine nucleotide-binding protein G(o) subunit alpha (Homo sapiens) (UniProt O15492+P09471)
Assay: RGS16-Galphao interaction inhibitors and enhancers – biochemical, human proteins, multiplexed bead flow cytometry, primary screen (AID 1441);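 also: Galphao activated by GDP with aluminum fluoride before binding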
Conditions: bead-based flow cytometry RGS16-Galphao binding, fluorescence; at 10 µM; actives lie on both sides

Sequence of Regulator of G-protein signaling 16 (Homo sapiens) + Guanine nucleotide-binding protein G(o) subunit alpha (Homo sapiens) (O15492 whole entry, looked up): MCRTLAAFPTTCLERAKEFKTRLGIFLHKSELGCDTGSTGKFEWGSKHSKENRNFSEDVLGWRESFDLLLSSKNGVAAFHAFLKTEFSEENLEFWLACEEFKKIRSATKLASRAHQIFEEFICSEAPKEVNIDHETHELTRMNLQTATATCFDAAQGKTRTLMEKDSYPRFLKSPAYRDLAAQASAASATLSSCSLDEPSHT
Sequence of Regulator of G-protein signaling 16 (Homo sapiens) + Guanine nucleotide-binding protein G(o) subunit alpha (Homo sapiens) (P09471 whole entry, looked up): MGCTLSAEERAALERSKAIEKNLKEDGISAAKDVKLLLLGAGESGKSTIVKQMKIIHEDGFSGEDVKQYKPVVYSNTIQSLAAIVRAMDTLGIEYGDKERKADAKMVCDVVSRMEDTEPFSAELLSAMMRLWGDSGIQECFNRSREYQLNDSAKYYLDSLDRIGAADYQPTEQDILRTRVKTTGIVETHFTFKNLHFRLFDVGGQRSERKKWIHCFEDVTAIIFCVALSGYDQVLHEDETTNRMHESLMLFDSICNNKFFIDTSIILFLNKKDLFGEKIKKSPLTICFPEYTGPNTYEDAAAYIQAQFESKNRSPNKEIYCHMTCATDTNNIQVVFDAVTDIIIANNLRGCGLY

Row | Compound | binding response (% of control)
1 | Cn1c(=O)c2c(nc(SCC(=O)Nc3ccccc3N3CCCCC3)n2C)n(C)c1=O | 117%
2 | CCSc1ccccc1C(=O)NCc1ccc(OC)cc1 | 98.1%
3 | CCCC(=O)n1nc(-c2ccccc2)nc1N | 14.9% (active)
4 | O=S(=O)(c1ccccc1)N1CN(Cc2ccc(F)cc2)c2nc3ccccc3nc21 | 100%
5 | Cc1cc(C)cc(C(=O)N2CCN=C2SCc2ccc([N+](=O)[O-])cc2)c1 | 96.2%
6 | Cc1ccc(Cn2c(SCC(=O)N/N=C/c3ccccc3OCC(=O)O)nc3ccccc32)cc1 | 99.5%
7 | COc1cccc(C(=O)NCCSc2ccc(Br)cc2)c1 | 11.1% (active)
8 | O=C(Nc1cccc(-c2nc3ccccc3[nH]2)c1)c1ccc(C(=O)Nc2cccc(-c3nc4ccccc4[nH]3)c2)cc1 | 219% [activator] (active)
9 | C/C(=N/N1CCN(Cc2cccc3ccccc23)CC1)c1cccnc1 | 104%
10 | Nc1ccc(C(=O)OCC(=O)NC2CCS(=O)(=O)C2)cc1[N+](=O)[O-] (stereo unspecified) | -10.3% (active)
11 | COc1ccc(/C(O)=C2\C(=O)C(=O)N(Cc3ccco3)C2c2ccc(OC)cc2OC)cc1 (stereo unspecified) | 97.2%
12 | Cc1cc(OCCN2CCCC2)cc(C(C)C)c1 | 93.3%
13 | CCCOc1ccc(Cc2c(Cl)nc(SC)nc2NC)cc1 | 97.7%
14 | Nc1ccccc1C(=O)NC1CCCCNC1=O (stereo unspecified) | 95.3%
15 | CN(c1ccccc1)c1ccc(/C=c2\s/c(=C(/C#N)C(=O)C(C)(C)C)n(Cc3ccco3)c2=O)cc1 | 551% [activator] (active)
16 | COCCCN1C(=O)C(=O)/C(=C(/O)c2ccc3c(c2)CC(C)O3)C1c1cccnc1 (stereo unspecified) | 68.3%
17 | NC(=O)c1c(Nc2nc3c(F)cccc3s2)sc2c1CCCC2 | 95%
18 | COc1ccc(-c2nn(-c3ccccc3)cc2/C=N/Nc2ccccn2)cc1OC | 112%
19 | CN(C)CCOc1cccc(Br)c1 | 103%
20 | CC(=O)c1sc(NC(=O)C2=NN(c3ccccc3)C(=O)CC2)nc1C | 102%
21 | O=C(Nc1cccnc1Oc1ncnc2cc(Cl)ccc12)c1ccc(F)cc1 | 102%
22 | N/C(=N\OC(=O)CCc1ccccc1)c1cccnc1 | 105%
23 | Cc1cc(C)cc(N(CC(=O)Nc2c(C)n(C)n(-c3ccccc3)c2=O)S(C)(=O)=O)c1 | -28.4% (active)

Row | Compound | binding response (% of control)
24 | COC(C[C@H](O)CC(=O)COCc1ccccc1)OC | 110%
25 | Cc1cs/c(=N\N=C\c2ccc(O)cc2)n1Cc1ccco1 | 104%
26 | CCCn1nnnc1NC(=O)COc1ccc(Cl)cc1C | 2.27% (active)
27 | CCN(CC(=O)Nc1ccc(Cl)c(S(=O)(=O)N(C)C)c1)Cc1nc2ccccc2c(=O)[nH]1 | 107%
28 | Cc1ccc(-n2c(SCC(=O)Nc3ncc(Cl)cc3Cl)nc3ccccc32)cc1 | 13.7% (active)
29 | CCc1ccc(NC(=O)CSc2nc3ccccc3c(=O)n2CCN2CCOCC2)cc1 | 97.8%
30 | O=C(CSc1cccc[n+]1[O-])c1ccc(-c2ccccc2)cc1 | 104%
31 | CCOC(=O)CSc1nc(C)c(Oc2ccc(Cl)cc2Cl)c(=O)[nH]1 | 101%
32 | COc1ccc(NC(=O)Cn2c(=O)n(Cc3ccco3)c(=O)c3ccccc32)cc1 | 101%
33 | Cc1ccsc1C1C(C#N)=C(N)OC2=C1C(=O)CC(C)(C)C2 (stereo unspecified) | 118%
34 | Cc1cccc(C)c1NC(=O)CNC(=O)Cc1ccc(Br)cc1 | 98.2%
35 | CC(=O)N1N=C(c2ccncc2)OC1(Cc1ccccc1)Cc1ccccc1 | 96.5%
36 | CSc1sc(C(=O)NNC(=O)c2ccc(Cl)cc2)c2c1C=CCC2 | 92.2%
37 | CCc1cccc(C)c1NC(=S)N(CCCN1CCN(C)CC1)Cc1cccs1 | 105%
38 | O=C(Nc1ccccc1)c1cc2ccccc2[nH]1 | 13.8% (active)
39 | CC(NC(=O)C1CCC(CNc2c(N3CCOCC3)c(=O)c2=O)CC1)c1ccccc1 (stereo unspecified) | 99.6%
40 | CC(C)(C)NC(=O)COC(=O)c1cc(Cl)ccc1[N+](=O)[O-] | 100%
41 | O=C1CCC(=O)N(O)CCCCCNC(=O)CCC(=O)N(O)CCCCCNC(=O)CCC(=O)N(O)CCCCCN1 | 40.8%
42 | C/C(=N\NS(=O)(=O)c1ccc(Br)cc1)c1cccs1 | -881% (active)
43 | Cc1ccc(NC(=O)NCC(c2cccnc2)N2CCOCC2)cc1 (stereo unspecified) | 105%
44 | CC(C)Oc1ccc(CCc2nnc(SCC(=O)O)n2-c2ccccc2)cc1 | 99.7%
45 | CC(=O)Nc1ccc(/C=N/Nc2ccc(C(=O)c3c(C)cc4ccccn34)cc2[N+](=O)[O-])cc1 | 89.3%
46 | COc1ccc(C(=O)C[n+]2ccc(N)c(C)c2C)cc1 | 99.8%

Row | Compound | binding response (% of control)
47 | O=C1C2C3C=CC(C3)C2C(=O)N1c1ccc(S(=O)(=O)Nc2nccs2)cc1 (stereo unspecified) | 93.2%
48 | CCOC(=O)CSc1nc2c(c(=O)n(Cc3ccccc3Cl)c(=O)n2C)n1C | -55.5% (active)
49 | Nc1ccc(C(=O)OCC(=O)NC2CCCc3ccccc32)cc1[N+](=O)[O-] (stereo unspecified) | 98.8%
50 | C/C(=C/C(=O)N1CCN(C)CC1)C(=O)O | 234% [activator] (active)
51 | NC(=O)c1nnsc1-c1ccc(-c2snnc2C(N)=O)cc1 | 103%
52 | COc1ccc(C(CC(=O)N2CCN(c3ccccc3)CC2)c2c(O)cc(OC)cc2OC)cc1 (stereo unspecified) | 99.5%
53 | CC(C)=C1SC(N2CCN(c3ccc(C)c(Cl)c3)CC2)=NC1=O | 99.9%
54 | Cc1ccc(N2C(=O)C(Cc3ccccc3)NC2=S)cc1 (stereo unspecified) | 102%
55 | COc1cc(C2/C(=C(\O)c3ccc4c(c3)CC(C)O4)C(=O)C(=O)N2Cc2ccco2)ccc1O (stereo unspecified) | -10.7% (active)
56 | COc1ccc(CN(Cc2ccc(OC)cc2)C(=O)c2cccs2)cc1 | 99%
57 | CC(C)CC(=O)Nc1cc(C(F)(F)F)ccc1N1CCOCC1 | 101%
58 | Cc1ccc(C)c(NC(=O)C(OC(=O)c2ccc(C)s2)c2ccccc2)c1 (stereo unspecified) | 112%
59 | O=C(Nc1nc2c(F)cc(F)cc2s1)C1COc2ccccc2O1 (stereo unspecified) | 99.5%
60 | O=C(NCCCn1ccnc1)C(=O)NCC1OCCN1S(=O)(=O)c1cc(F)ccc1F (stereo unspecified) | 105%
61 | Oc1ccc(N=Nc2nccs2)c(O)c1 | -16.2% (active)
62 | O=c1c(-c2ccc(Cl)cc2)[n+]([O-])c2ccccc2n1OCc1nc2ccccc2[nH]1 | 108%
63 | CCOC(=O)C1C(c2ccc(Cl)cc2)NC(=S)NC1(O)C(F)(F)F (stereo unspecified) | 102%
64 | Cc1ccc(OCCCn2c(=O)oc3ccccc32)cc1 | 106%
65 | Cc1noc(C)c1S(=O)(=O)Nc1cc(C(F)(F)F)ccc1N1CCOCC1 | 98%
66 | O=S(=O)(c1ccccc1)N(CC(O)CN1CCCCC1)c1ccccc1 (stereo unspecified) | 96.4%
67 | O=C(Cc1c[nH]c2ccccc12)OCCOC(=O)Cc1c[nH]c2ccccc12 | 97.3%
68 | CN1CCN(C(CNS(=O)(=O)c2cccs2)c2cccnc2)CC1 (stereo unspecified) | -5.62% (active)
69 | COC(=O)c1ccccc1OCC(=O)N1CCN(c2ccc(Cl)cc2)CC1 | 461% [activator] (active)

Row | Compound | binding response (% of control)
70 | COc1cc2[nH]c(=S)n(Cc3ccc(F)cc3)c(=O)c2cc1OC | 76.9%
71 | Cn1nc(C(C)(C)C)c([N+](=O)[O-])c1C(N)=O | 98.6%
72 | CC(C)c1nc(CNC(=O)CC2C(=O)NCCN2Cc2ccoc2)cs1 (stereo unspecified) | 105%
73 | Cc1cc(NC(=O)COc2ccc(Cl)cc2Cl)n(CCC#N)n1 | 93.4%
74 | COc1cc(OC)c(C(=O)N2CCCC2)cc1OC | 100%
75 | COc1ccc(OC)c(/C=N/NC(=O)CSc2nnc(C)n2-c2ccccc2)c1 | 97.7%
76 | O=C(CN1CCN(c2ccc(Cl)cc2)CC1)N1CCCC1 | 101%
77 | CC1(C)C=C2[C@H]3CC[C@@H]4[C@@]5(C)CCC(=O)C(C)(C)[C@@H]5CC[C@@]4(C)[C@]3(C)CC[C@@]2(C(=O)O)CC1 | 267% [activator] (active)
78 | O=C(COC(=O)c1ccncc1)c1ccccc1 | 104%
79 | O=c1[nH]c2ccccc2s1 | 23% (active)
80 | N#Cc1c(N2CCCCC2)nc(N)c2c(N)nc(SCC(=O)O)cc12 | 114%
81 | Cc1ccc(C(=O)N/C(=C/c2cccnc2)C(=O)O)cc1 | 100%
82 | CC(C)n1c(=O)[nH]c2cc(C(=O)Nc3ccccc3)ccc21 | 107%
83 | O=C(CSc1nnc(-c2cccs2)n1Cc1ccccc1)N1CCc2ccccc2C1 | 101%
84 | COC(c1ccccc1)c1nnc(CCC(=O)N2CCN(CCOc3ccccc3)CC2)o1 (stereo unspecified) | 101%
85 | O=C(NCc1ccccc1)c1ccc(CNc2c(N3CCCC3)c(=O)c2=O)cc1 | 102%
86 | COc1ccccc1-n1c(=S)[nH]c2c(sc(=S)n2-c2ccc(C)cc2C)c1=O | 94.4%
87 | Cc1nn(-c2ccccc2)c(=O)c2noc(C)c12 | 102%
88 | CCOc1c(Nc2cccc(Cl)c2)c(=O)c1=O | 119%
89 | S=c1[nH]nc(-c2cccs2)n1/N=C/c1cn(-c2ccccc2)nc1-c1ccc(Cl)cc1 | 98.8%
90 | O=C(/C=C/c1ccco1)Nc1cccc(-c2nc3ccccc3[nH]2)c1 | 98.3%
91 | COC(=O)c1c(C)[nH]c(C)c1-c1ccc([N+](=O)[O-])cc1 | 85.3%
